The panel holds about 83,000 compounds, 20% with a hit somewhere; the sample as a whole holds those more often.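 Step 1: grow cells in 96-well plates. Step 2: add test compound at a single concentration. Step 3: incubate 48 h. Step 4: record percent growth.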 Values without a mark were called inactive. Activity calls are given as the source filed them. Rule for the calls: active = growth percent below 10; inactive = the rest.

For the first experiment, the system named is RPMI-8226 leukemia. Description: NCI-60 one-dose screen, 48 h (100 = growth as untreated, 0 = no growth, -100 = all killed). The following applies: 10 µM unless noted.
Consider `COc1cccc2c1C(=O)c1c(O)c3c(c(O)c1C2=O)C[C@](O)(C(=O)CO)C[C@H]3O[C@@H]1C[C@@H](NC(=O)CCCCCN(C)C2(c3ccc(F)cc3)CC3CCC2C3)[C@H](O)[C@@H](C)O1` (some centres undefined), for which the growth was -35.4% (active). On the same count and under the same terms, next, `NC(=NCCCC1(c2ccccc2)CCCC1)Nc1ccc(Cl)cc1`: -24.2% (active); `CCC#CC[C@H](O)C/C=C1/C(=O)C=C[C@@H]1C/C=C\CCCC(=O)OC`: -13.6% (active); `O=c1oc2c(C(F)(F)F)cccc2cc1-c1csc(Nc2ccc(OCCF)cc2)n1`: 15.9%.

Turning to `CNC(=O)c1cc(Oc2ccc(NC(=O)Nc3ccc(Cl)c(SC)c3)c(F)c2)ccn1`, the growth was 27.6%. Still for that read-out and setting: next, `c1ccc2[nH]c(-c3ccc(Nc4nc(N5CCCC5)nc5[nH]ncc45)cc3)nc2c1`: -34.4% (active); `CC/C=C\C/C=C\C[C@H]1C/C=C2/C(=O)C=C[C@@H]2C/C=C\CCC(=O)O1`: -14.6% (active). On to `COc1ccc(CN2c3ccccc3Sc3ccccc32)cc1O`, for which the growth was 24.4%.

As to `CCOc1ccc(-n2nc(C(=O)Nc3cc(OC)c(OC)c(OC)c3)nc2-c2cc(OC)c(OC)c(OC)c2)cc1`, the growth was 55.7%.

Regarding `CC/C=C\C[C@H]1C/C=C2/C(=O)C=C[C@H]2C/C=C\CCCC(=O)O1`, the growth was -10% (active).

The subject of another experiment is OVCAR-8 ovarian. Described as above. The following applies: 10 µM unless noted.
With `COc1cccc2c1C(=O)c1c(O)c3c(c(O)c1C2=O)C[C@](O)(C(=O)CO)C[C@H]3O[C@@H]1C[C@@H](NC(=O)CCCN(C)C2(c3ccc(F)cc3)CC3CCC2C3)[C@H](O)[C@@H](C)O1` (some centres undefined), the growth was -43.1% (active).

In the case of `O=c1cc(CSc2nnc(SCc3cc(=O)oc4c3ccc3ccccc34)o2)c2ccc3ccccc3c2o1`, the growth is 94.1%. On the same count and under the same terms, next, `COc1cc2c(cc1O)CC[C@@H]1[C@@H]2CC[C@]2(C)[C@@H](OCCN(C)C)CC[C@@H]12`: 65.6%; `NC(=NCCCOc1ccc(Cl)cc1)Nc1ccc(C(F)(F)F)cc1`: 66.3%. Regarding `CCCCC[C@H]1C/C=C2/C(=O)C=C[C@@H]2C/C=C\CCCC(=O)O1`, the growth was 5.97% (active). The same measure, in the same setting: next, `CNC(=O)c1cc(Oc2ccc(NC(=O)Nc3ccc(Cl)c(OC(F)(F)F)c3)c(F)c2)ccn1`: 30.3%; `COc1ccc2c(c1)C(=O)/C(=C/c1cccnc1)CC2`: 96.8%. The same measure, in the same setting: next, `COc1cccc(-c2nc(SCC(=O)Nc3ccc(C(=O)/C=C/c4ccc(OC)c(OC)c4)cc3)[nH]c(=O)c2C#N)c1`: 99.2%; `CCCn1c(=O)[nH]c(N)c([C@H]2c3ccccc3Oc3[nH]c(=O)n(CCC)c(=O)c32)c1=O`: 78.9%. Same read-out and setting: next, `O=C1c2c(O)cc(O)cc2-c2c(-c3ccc(O)cc3)oc3cc(O)cc1c23`: 46.6%; `O=C1/C(=C/c2ccccc2O)N=C2SCCCN12`: 98.4%. For the molecule `COc1ccc(-c2nc(SCC(=O)Nc3ccc(C(=O)/C=C/c4ccc(Cl)cc4)cc3)[nH]c(=O)c2C#N)cc1`, the growth was 106%. As for `COc1ccc2c(c1)CC/C(=C\c1cncc(Br)c1)C2=O`, the growth is 90%. For the molecule `COc1ccc2c(c1)C(=O)/C(=C/c1ccccn1)CC2`, the growth is 85.4%. As for `CCOC(=O)c1sc(Nc2ccc(Cl)cc2)nc1C`, the growth was 19.8%. The same measure, in the same setting: next, `CC(=O)c1cc(C(=O)c2ccc3c(c2)Sc2ccccc2N3)n2ccccc12`: 6.54% (active).

Take `CC(=O)O[C@H]1C(=O)[C@@]2(C)[C@H]([C@H](OC(=O)c3ccccc3)[C@]3(O)C[C@H](OC(=O)[C@H](OC(=O)CCC(=O)OC4CCC(S/N=C(N)/N=C(\N)N(C)C)CC4)[C@@H](NC(=O)c4ccccc4)c4ccccc4)C(C)=C1C3(C)C)[C@]1(OC(C)=O)CO[C@@H]1C[C@@H]2O` (some centres undefined): the growth was 21.8%. Take `CC(=O)OC[C@H]1O[C@H](OC(C)=O)[C@H](NC(=O)/C=C/CCl)[C@@H](OC(C)=O)[C@@H]1OC(C)=O`: the growth is 81.6%.

For the molecule `COc1cc(-c2nc(C(=O)NCC(=O)NO)nn2-c2ccc(Cl)cc2)cc(OC)c1OC`, the growth is 98.5%. Still for that read-out and setting: next, `C=C1C(=O)O[C@H]2[C@H]1CC/C(COC(=O)NCCc1ccc(OC)c(OC)c1)=C\CC[C@@]1(C)O[C@@H]21`: 51%; `CC/C=C\C[C@H](O)C/C=C1/C(=O)C=C[C@@]1(C)C/C=C\CCCC(=O)OC`: 97.8%; `Cc1ccc2oc(=O)cc(C3c4ccc([nH]4)C(c4cc(=O)oc5ccc(C)cc45)c4ccc([nH]4)C(c4cc(=O)oc5ccc(C)cc45)c4ccc([nH]4)C(c4cc(=O)oc5ccc(C)cc45)c4ccc3[nH]4)c2c1` (centres undefined): -47.8% (active). On the same count and under the same terms, next, `NC(=NCCCC1(c2ccccc2)CCCC1)Nc1ccc(Cl)cc1`: 60.4%. Same read-out and setting: next, `CCC#CC[C@H](O)C/C=C1/C(=O)C=C[C@@H]1C/C=C\CCCC(=O)OC`: 7.14% (active); `O=c1oc2c(C(F)(F)F)cccc2cc1-c1csc(Nc2ccc(OCCF)cc2)n1`: 4.22% (active); `CNC(=O)c1cc(Oc2ccc(NC(=O)Nc3ccc(Cl)c(SC)c3)c(F)c2)ccn1`: 49.9%. `c1ccc2[nH]c(-c3ccc(Nc4nc(N5CCCC5)nc5[nH]ncc45)cc3)nc2c1`: the growth is -55.1% (active).

Consider `CC/C=C\C/C=C\C[C@H]1C/C=C2/C(=O)C=C[C@@H]2C/C=C\CCC(=O)O1`, for which the growth was 7.21% (active). Still for that read-out and setting: next, `CCOc1ccc(-n2nc(C(=O)Nc3cc(OC)c(OC)c(OC)c3)nc2-c2cc(OC)c(OC)c(OC)c2)cc1`: 74%.

The record behind these values is PubChem BioAssay (NCI).
